NPR1 antag = blocks ANP-stimulated signaling of human Npr1 receptor; P16066; HEK293 hNpr1 GloSensor cGMP, ANP-stimulated luminescence; Potency, µM (highest dose often 46.3 µM), inactives show at the top dose activity change, negative = inhibition, usual class: inhibitors; 76,000 compounds, 1.6% hits; calls by dose curve; note: nearly all actives have a fitted effect of over 60% in size
Target sequence (P16066 whole entry, looked up): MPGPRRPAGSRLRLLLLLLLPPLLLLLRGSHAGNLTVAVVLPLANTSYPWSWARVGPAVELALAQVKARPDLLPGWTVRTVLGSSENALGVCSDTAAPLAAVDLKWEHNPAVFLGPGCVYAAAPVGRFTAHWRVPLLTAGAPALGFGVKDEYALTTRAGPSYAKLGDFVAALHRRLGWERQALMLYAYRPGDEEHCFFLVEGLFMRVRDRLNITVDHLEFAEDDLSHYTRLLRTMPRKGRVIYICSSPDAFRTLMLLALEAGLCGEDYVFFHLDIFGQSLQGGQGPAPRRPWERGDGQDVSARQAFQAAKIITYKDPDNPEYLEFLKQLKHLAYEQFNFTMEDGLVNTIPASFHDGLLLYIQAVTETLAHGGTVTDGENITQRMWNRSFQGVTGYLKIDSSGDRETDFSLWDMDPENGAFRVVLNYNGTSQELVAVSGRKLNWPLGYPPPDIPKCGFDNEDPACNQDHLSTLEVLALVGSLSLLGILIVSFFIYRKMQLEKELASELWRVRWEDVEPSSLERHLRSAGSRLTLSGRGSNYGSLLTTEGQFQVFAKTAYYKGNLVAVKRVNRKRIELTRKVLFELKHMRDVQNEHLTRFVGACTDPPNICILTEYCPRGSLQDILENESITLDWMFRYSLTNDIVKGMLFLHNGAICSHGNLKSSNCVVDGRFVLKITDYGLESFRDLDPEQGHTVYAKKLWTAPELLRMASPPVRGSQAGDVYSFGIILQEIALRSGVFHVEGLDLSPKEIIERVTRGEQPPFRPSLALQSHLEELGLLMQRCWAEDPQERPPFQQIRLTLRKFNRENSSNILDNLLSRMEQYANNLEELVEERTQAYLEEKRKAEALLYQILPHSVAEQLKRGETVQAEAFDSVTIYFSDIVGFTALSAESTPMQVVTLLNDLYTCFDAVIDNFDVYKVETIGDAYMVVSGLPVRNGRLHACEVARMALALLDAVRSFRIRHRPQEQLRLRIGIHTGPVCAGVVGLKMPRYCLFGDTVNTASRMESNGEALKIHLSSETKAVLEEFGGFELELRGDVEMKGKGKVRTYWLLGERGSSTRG
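HEK293 cells stably expressing human Npr1 and cGMP GloSensor pGS-40F, loaded 2 h with 2% GloSensor reagent, given compound 30 min at room temperature. Luminescence read before and 20 min after 0.1 nM hNppA.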
HEK293 tox = kills HEK 293 cells; AID 1345083; HEK 293 viability, ATP luminescence (CellTiter-Glo), 48-72 h; 94,000 compounds, 6.6% hits; Potency, µM (top dose mostly 115 µM), for inactives: top-dose activity change, negative = cytotoxicity, most hits filed as inhibitors; note: nearly all actives have a fitted effect of over 60% in size
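Pintool-delivered compounds were incubated with HEK 293 cells (250 cells/well) at 37 degree Celsius for 48 or 72 hr. ATP-dependent luminescence (CellTiter-Glo) then reported remaining viable cells.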
FLuc inh = Photinus pyralis luciferase inhibition; P08659; purified P. pyralis luciferase, luminescence, biochemical; Potency, µM (series often up to 115 µM), usual class: inhibitors; 76,000 compounds, 2.5% hits; AID 1347043; note: nearly all actives have a fitted effect of over 65% in size
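FLuc 10nM, D-luciferin 10uM, ATP 10uM, Mg acetate 10mM, Tris acetate pH 7.5, Tween/BSA; cpd qHTS; enzyme added last; CCD luminescence.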
NIH3T3 tox = cytotoxic compounds in NIH 3T3 cells. NIH 3T3 viability, CellTiter-Glo ATP luminescence, 48-72 h. Potency, µM (series often up to 96.7 µM), for the others: at the highest dose activity change, negative = cytotoxicity, actives largely listed as inhibitors. 94,000 compounds, 4.3% hits. AID 1345082; note: nearly all actives have a fitted effect of over 55% in size
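Luminescent ATP readout (CellTiter-Glo, 10 min RT) after 48 or 72 hr compound exposure of NIH 3T3 cells seeded at 400 cells/well in 1536-well format; quantitative HTS.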
* marks the source's active call; other numbers are inactive results; i = inactive; ? = inconclusive; . = not tested or not shown; ! = not active in a repeat; [ ] = dose if it differs, or a comment. Rows were chosen to be rich in hits. Some 11% of all compounds tested hit in one or more screens of this group. Unless noted, calls come from the whole dose curve; as a rule, active = well fitted curve in the direction sought with a large enough effect; inconclusive = small, poorly fitted or top-dose-only effect, or another doubt; inactive = no such curve, though single readings can be large; an effect the other way counts as inactive or inconclusive. % is set by controls: 0 for no effect and ±100 for the full control effect; potency is the fitted concentration of half-maximal effect.

SMILES | NPR1 antag | HEK293 tox | FLuc inh | NIH3T3 tox
Cc1cc(C)n(CCCNC(=O)c2cc(COc3ccc4sc(C)nc4c3)on2)n1 | 7.0% | 1.1% | i | 1.2%
CS(=O)(=O)NC1CCN(c2ccc3nnc(C4CC4)n3n2)CC1 | . | i | . | -13.7%
COc1ccc(-c2nccn2CC(CO)Cc2ccsc2)cc1O (stereo not given) | -12.6% | ? | i | ?
O=C(Nc1ccc2c(N3CCCC3)ncnc2c1)c1cccc(Br)c1 | -19.4% | ? | i | ?
CC1CCCC(C)N1C(=O)c1ccc2oc(-c3ccnc(Cl)c3)nc2c1 (stereo not given) | . | -11.1% | . | -19.0%
Cc1cccc(CC(=O)N2CCCCC2c2noc(COc3ccc(F)cc3)n2)c1 (stereo not given) | ? | ? | i | ?
Cc1ncsc1CN1CC(Oc2cccc(C(=O)N3CCOCC3)c2)C1 | 14.0% | ? | i | -9.0%
Cc1ccc(C(=O)N2CCC3(CNc4ccccc4[S+](=O)([O-])N3)C2)cc1 (stereo not given) | 1.2% | ? | i | ?
O=C(NCCCc1ccccc1)C1CCCCN1Cc1ccc(-c2ccsc2)cc1 (stereo not given) | . | ? | . | 35.5µM*
CCc1noc(-c2nc(-c3cccc(F)c3)no2)n1 | -21.4% | -6.7% | 25.1µM* | i
CC(C)NC(=O)C[C@@H]1O[C@H](CNC[C@H]2O[C@@H](CC(=O)NC(C)C)[C@H](O)[C@@H]2O)[C@@H](O)[C@H]1O | -4.3% | i | i | -18.3%
CCc1nn(-c2ccc(OC)cc2)c(Oc2ccccc2F)c1CCC(=O)N(CC)CC | -15.7% | ? | i | 44.7µM*
Cc1nccc(N2CCC(COc3ccc4c(cnn4CC[S+](C)(=O)[O-])c3)CC2)n1 | ? | ? | i | ?
COc1cccc(-c2cc3c(=O)n(CCNC(=O)c4cc(F)ccc4F)ccn3n2)c1 | ? | ? | 7.08µM* | ?
CN1Cc2cc(F)ccc2N(CC(O)COc2ccccc2)CCC1=O (stereo not given) | . | -29.9% | . | ?
COc1ccc([S+](=O)([O-])c2nnn3c2nc(N2CCC(F)CC2)c2ccccc23)cc1 | . | -3.9% | . | -26.1%
Fc1ccccc1-c1cc2c(ccn2Cc2ccncc2)c(N2CCOCC2)n1 | -0.8%[70.6 µM] | 89.1µM* | i | 35.5µM*
Cc1nn(-c2ccc(C(C)C)cc2)c(C)c1[C@@H]1C=C[C@@H](NCc2cccc(C#N)c2)C1 | -19.3%[70.6 µM] | 25.1µM* | ? | ?
Cc1ccc(C2Cn3nnc(C(=O)N4CCC(C(=O)NCc5ccccc5F)CC4)c3CO2)cc1 (stereo not given) | 2.4% | -1.0% | 22.4µM* | i
Cc1cnc(CC2CCCN(C(=O)NCC(C)C)C2)n1Cc1ccc(F)cc1 (stereo not given) | 5.9% | -13.2% | i | -12.2%
COc1ccc(-c2cn3c(n2)CO[C@@H](CNC(C)=O)C3)cc1 | 0.8%[70.6 µM] | i | 44.7µM* | i
O=C1Nc2ccccc2CC12CCN(Cc1ccc(OC(F)(F)F)cc1)C2 (stereo not given) | ? | 28.2µM* | i | ?
COc1ccc(C(C(=O)O)N2CCN(c3ccc(F)cc3)CC2)c(OC)n1 (stereo not given) | 1.1% | 3.3% | i | 3.0%
O=C(Nc1ccccc1)N1CCC2(C1)C(=O)N(CCc1ccccc1)c1ccccc12 (stereo not given) | 0.0% | ? | i | ?
COc1ccccc1CC(=O)N1CCC(Cc2nc(-c3ccccc3)no2)CC1 | ? | ? | i | ?
SMILES | NPR1 antag | HEK293 tox | FLuc inh | NIH3T3 tox
O=C(c1cccs1)N1CCC(N2C(=O)C(O)C23CCCCC3)CC1 (stereo not given) | 0.4% | 4.1% | i | 1.2%
CCOc1ccc(C2NC(=O)N(CC3CC3)C3=C2C(=O)OC3)cc1 (stereo not given) | -2.6% | 3.0% | i | -22.2%
COc1cccc(-c2cc3c(=O)n(CCNC(=O)Cc4ccc(F)cc4)ccn3n2)c1 | ? | -9.7% | 7.94µM* | -10.1%
O=C(c1nnc(CNc2ccc(OC(F)(F)F)cc2)n1-c1ccccc1)N1CCC[C@@H]1CN1CCCC1 | 3.0% | 70.8µM* | i | ?
CN1CCN(CCCNc2nccc(-c3ccccn3)n2)CC1 | 8.3% | i | i | -2.5%
COc1ccc(Nc2nccc3c(=O)cc(N4CCOCC4)oc23)cn1 | 9.4%[70.6 µM] | -31.9%[172 µM] | i | 89.1µM*
FC(F)(F)c1ccc(O[C@H]2COCCN(CC3CCCC3)C2)cc1 | -2.5%[70.6 µM] | 112µM* | i | 89.1µM*
OC1CCC(NCc2ccc(-c3cnc4c(OCc5ccccc5)nccn34)cc2)CC1 (stereo not given) | 3.6%[70.6 µM] | 50.1µM* | i | 22.4µM*
CCN1c2cc(C(=O)Nc3cccc(OC)c3)ccc2C(=O)N2CCCCC21 (stereo not given) | -13.5% | 44.7µM* | i | ?
Cc1ccc(CN2CCOC[C@H]2c2ncc(C(C)(C)C)[nH]2)cc1 | -14.8%[70.6 µM] | 112µM* | i | 100µM*
